Measured values reported in PubChem BioAssay (NCATS).
The list shows a part of the results. Records with an inconclusive call do not appear. Active and inactive are the calls of the source. The call rests on the fitted dose curve; in most records, active means well fitted inhibition curve with a large enough effect; inconclusive means small, poorly fitted or top-dose-only effect; inactive means flat fitted curve, though single readings scatter.

Target: Fructose-bisphosphate aldolase (Giardia intestinalis (strain ATCC 50803 / WB clone C6)) (UniProt A8B2U2)
Sequence (A8B2U2 whole entry, looked up): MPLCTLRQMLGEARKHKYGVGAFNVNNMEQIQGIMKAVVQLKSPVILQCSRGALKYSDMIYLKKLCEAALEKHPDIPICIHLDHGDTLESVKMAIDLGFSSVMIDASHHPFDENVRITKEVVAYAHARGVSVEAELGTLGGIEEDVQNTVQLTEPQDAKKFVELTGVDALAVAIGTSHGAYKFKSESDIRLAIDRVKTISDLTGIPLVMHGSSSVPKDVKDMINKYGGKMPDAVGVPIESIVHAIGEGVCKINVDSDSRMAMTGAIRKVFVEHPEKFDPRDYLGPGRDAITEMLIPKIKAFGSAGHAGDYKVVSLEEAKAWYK
Experiment: qHTS Assay for Inhibitors of Fructose-1,6-bisphosphate Aldolase from Giardia Lamblia: Primary screen confirmation (AID 2787);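 further: aldolase product measured through coupled diaphorase step turning resazurin into fluorescent resorufin; nearly all actives have a fitted effect of over 45% in size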
Details: purified Giardia aldolase enzyme activity; series mostly up to 57.5 µM; activity change, negative = inhibition: at the top concentration
Text: NIH Chemical Genomics Center [NCGC]
NIH Molecular Libraries Probe Production centers Network [MLPCN]
Assay Provider: Osnat Herzberg, University of Maryland
The objective of this project is to obtain compounds that inhibit Giardia lamblia growth. G. lamblia is a human pathogen which afflicts impoverished nations; it is the most common cause of outbreaks of diarrhea in the United States. During the course of our study of potential drug targets in Giardia, we have identified the Class II (Zn2+ functions in electrophilic catalysis) fructose-1,6-bisphosphate aldolase (FBPA) as an excellent candidate for drug targeting. FBPA is a key glycolytic pathway enzyme, essential for G. lamblia survival. The human FBPA belongs to the Class I aldolases, which have a different substrate binding site structure and a radically different catalytic mechanism (employing a lysine-Schiff base intermediate). Therefore, affinity-based or mechanism-based inhibitors of the Giardia FBPA are expected not to interfere with the catalytic function of the human FBPA.
A glyceraldehyde-3-phosphate dehydrogenase/triose phosphate isomerase/NAD/arsenate coupled assay was adapted to the 1536-well HTP format for use in the primary screen. This was done by coupling it to a diaphorase/resazurin/resorufin reaction that can be monitored by fluorescence (excitation, 544 nm; emission, 590 nm). Compounds identified in this screen will be further evaluated by coupling the glycerol-3-phosphate/triose phosphate isomerase/NADH assay to a phenazine methosulfate/tetranitroblue tetrazolium color reaction. False positives due to the dehydrogenases and diaphorase inhibition will be eliminated, and selectivity assay will triage inhibitors of mammalian triose phosphate isomerase and the Class I FBPA. G. lamblia FBPA inhibitors identified by the in vitro analyses will be examined for growth inhibition of Giardia trophozoites, and for cytotoxicity in human cells.
The present assay was used to confirm hits from the primary screen.
Step,Parameter,Value,Description
1,Enzyme reagent,2 uL,40 nM FBPA w/ 30uM ZnCl2
2,Compound,23 nL,3.68 nM-57.5 uM final concentration
3,Time,10 min,RT Incubation
4,Substrate/detection Reagent,2 uL,Substrate + enzyme coupling system + AmpLite Red kit
5,Time,20 min,RT Incubation
6,Detector,525 nm/598 nm (Fluorescence),ViewLux Fluorescence Read (Read 1)
1,Medium-binding black solid-bottom Kalypsys plates. FRD or Kalypsys dispenser, 2 uL of FBPA enzyme. Bottle kept at 4C.
2,Compound Library (10 mM ,1:5 dilution). Pin-transferred for a [final] range of 3.68 nM-57.5 uM.
4,FRD or Kalypsys dispenser, 2 uL of reaction mixture. Bottle kept at 4C and covered in foil to protect from light.
6,ViewLux Protocol 1194; Excitation filter wheel A (525/20 Pol; BODIPY TMR FP), Emission filter wheel B (598/25 S; BODIPY TMR FP S).
Keywords: Fructose-bisphosphate aldolase, FBPA , Giardia lamblia , Giardia, HTS, Inhibitors
On the % scale 0 is the no-effect control and ±100 the full control effect.

Activity change, negative = inhibition, inactive:
C=C(C)CNC(=S)N/N=C/c1ccccc1OCC(=O)O 1.59%, O=C(CN1CCN(Cc2ccccc2)CC1)Nc1ccc(F)c(F)c1 -1.29%, COc1ccc(N=Nc2c(-c3ccc(OC)cc3)[nH]oc2=O)cc1 -5%, Cn1nnc(NC(=S)NC(=O)c2ccccc2)n1 1.95%, O=[N+]([O-])c1ccc2nc(-c3ccccn3)[nH]c2c1 -17.5%, O=[N+]([O-])c1cc([N+](=O)[O-])c2cccnc2c1O -10.8%, CCc1ccc2c(c1)C1(NN=C(c3ccccc3)S1)C(=O)N2 (stereo not given) 7.54%, Cc1csc(NC(=O)CN2CCCCCC2)n1 2.62%, O=C(CSc1cccc[n+]1[O-])c1ccc(-c2ccccc2)cc1 1.49%, CSc1n[nH]c(=S)n1N -12.2%, COc1ccc(C(=O)NC(=S)N2CCCCC2c2cccnc2)cc1OC (stereo not given) 5%, Cc1cc(C)nc(N/N=C/c2ccc([N+](=O)[O-])o2)n1 -14.8%, Cc1cccc(-c2nnc(SCC(=O)O)n2Cc2ccccc2)c1 1.71%, CN1CCCc2cc(C#N)c(=O)[nH]c21 -24%, CC(=O)NC1CCN(CC(=O)Nc2nccs2)CC1 1.61%, O=C(Nc1nnc(-c2ccco2)o1)c1ccc(S(=O)(=O)N2CCOCC2)cc1 7.15%, CN1C(=O)/C(=C\c2ccc(-c3ccccc3)o2)SC1=S -5.06%, COc1ccc(CN2CCN(Cc3ccc(OC)c(OC)c3OC)CC2)cc1 -11.3%, Cc1cc(C)c2c(=O)[nH]c(SCC(=O)Nc3ccc(Br)cc3)nc2n1 6.84%, COCCN(C(=S)Nc1ccccc1OC)C1CCN(C(C)C)CC1 3.8%, Oc1[nH]c2ccc(Br)cc2c1N=Nc1nn[nH]n1 7.96%, CCN(CC(=O)Nc1ccc(S(=O)(=O)N2CCCC2)cc1)CC(=O)Nc1cccc(OC)c1 5.79%, O=C(N/N=C/c1ccccn1)c1cccnc1 2.14%, C=CCNC(=S)/N=c1/ccccn1Cc1ccccc1 2.96%, O=c1nc(N/N=C/c2ccco2)cn[nH]1 7.99%, Cc1nnc(N/N=C/c2ccccn2)[nH]c1=O -13.9%, COc1ccccc1CN1CCN(Cc2cc(OC)c(OC)cc2OC)CC1 0.82%, COc1ccc(Cl)cc1C(=O)NNC(=O)c1nc2nc(C)cc(C)n2n1 15%, Oc1ccc2ccccc2c1N=Nc1nccs1 -16.3%, O=C(Nc1ccccc1Cl)O/N=C(/c1ccccc1)c1ccccn1 -7.81%, CN(C)CCOc1ccc(Cl)cc1C(C)(C)C -11.7%, CC(C)(c1ccccc1)c1ccc(OCCN2CCCC2)cc1 0.817%, Cc1nc2ccc(NC(=S)N3CCC(C)CC3)cc2nc1C -29.8%, Cc1ccc(C(=O)Nc2nnc(C3=COCCO3)o2)cc1C -3.19%, C=CCc1cc(C)ccc1OCCCn1ccnc1 -4.57%, Cc1cccc(C)c1OCCN1CCOCC1 1.33%, CCN1CCc2c(C#N)c(NCc3ccccc3)nc(NCCO)c2C1 -29.6%, Clc1cccc(CN2COc3c(cc(Cl)c4cccnc34)C2)c1 -18.2%, COc1cc(CN2CCN(Cc3ccc(C)cc3)CC2)c([N+](=O)[O-])cc1OC -8.67%, Cn1c(=O)[nH]c(=O)c2c1[nH]c(=S)n2Cc1ccccc1 -3.25%
